Experimental data published in PubChem BioAssay (NCI).
About 83,000 compounds went through this panel and 20% of them were active in at least one assay; those are over-represented in the sample as a whole.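 Single-dose data. Exposure time 48 hours. Values below 10 considered active.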 Activity calls are given as the source filed them.

Legend:
Test in all cases: NCI-60 one-dose screen, 48 h (100 = growth as untreated, 0 = no growth, -100 = all killed)
Conditions in all cases: 10 µM unless noted
EKVX NSCLC = test system: EKVX NSCLC
SN12C renal = test system: SN12C renal
UO-31 renal = test system: UO-31 renal
TK-10 renal = test system: TK-10 renal
ACHN renal = test system: ACHN renal
CAKI-1 renal = test system: CAKI-1 renal
A498 renal = test system: A498 renal
CCRF-CEM leukemia = test system: CCRF-CEM leukemia
MOLT-4 leukemia = test system: MOLT-4 leukemia

Measured: growth

CC(=O)O[C@]1(C)C[C@H](O)[C@]2(O)C=CO[C@H](O[C@@H]3O[C@H](CO)[C@@H](O)[C@H](O)[C@H]3O)[C@@H]21
inactive: EKVX NSCLC 92.7% | SN12C renal 101% | UO-31 renal 90.6% | TK-10 renal 95.9% | ACHN renal 108% | CAKI-1 renal 102% | A498 renal 110% | CCRF-CEM leukemia 109% | MOLT-4 leukemia 97.5%

COc1ncc(-c2ccc3nccc(-c4ccnnc4)c3c2)cc1NS(=O)(=O)c1ccc(F)cc1F
inactive: SN12C renal 16.4% | ACHN renal 15.3%
active: EKVX NSCLC -7.55% | UO-31 renal -25.7% | TK-10 renal -44.7% | CAKI-1 renal -19.8% | A498 renal -48.2% | CCRF-CEM leukemia 1.61% | MOLT-4 leukemia -11.9%

Cc1ccc(NC(=O)c2ccc(CN3CCN(C)CC3)cc2)cc1Nc1nc(-c2cccnc2)cs1
inactive: EKVX NSCLC 48.3% | SN12C renal 74% | UO-31 renal 82.9% | TK-10 renal 88.3% | ACHN renal 48.3% | CAKI-1 renal 78% | A498 renal 64.8% | CCRF-CEM leukemia 11.8%
active: MOLT-4 leukemia 5.98%

COc1ccc(C(=O)c2cc(OC)c(OC)c(OC)c2)cc1/C=C/C(=O)c1ccc(F)cc1
active: ACHN renal -70.3% | CCRF-CEM leukemia 2.64% | MOLT-4 leukemia 0.641%
inactive: EKVX NSCLC 90.1% | SN12C renal 64.7% | UO-31 renal 56.3% | TK-10 renal 82.9% | CAKI-1 renal 81.5% | A498 renal 80.9%

COc1cc2c(cc1O)c(=O)n(CCN(C)C)c1c3cc4c(cc3ncc21)OCO4
active: EKVX NSCLC 9.22% | SN12C renal -5.86% | UO-31 renal -46.8% | TK-10 renal -45.5% | ACHN renal -61.8% | CAKI-1 renal -10.2% | A498 renal -59.8% | CCRF-CEM leukemia -11.3% | MOLT-4 leukemia -15.9%

O=C(Cc1ccc(/C=C/C(=O)c2ncc[nH]2)cc1)Nc1ccc(Br)cc1
inactive: EKVX NSCLC 38.6% | TK-10 renal 75.5% | CAKI-1 renal 32.5% | A498 renal 73.5%
active: SN12C renal 9.91% | UO-31 renal -40% | ACHN renal 2.05% | CCRF-CEM leukemia 6.63% | MOLT-4 leukemia 2.86%

Cc1c(NC(=O)OC[C@@H]2COCCN2)cn2ncnc(Nc3ccc4c(cnn4Cc4cccc(F)c4)c3)c12
active: EKVX NSCLC 4.4% | SN12C renal 0.74% | UO-31 renal -40.5% | TK-10 renal -7.43% | ACHN renal -0.373% | CAKI-1 renal -2.81% | A498 renal -68.8% | CCRF-CEM leukemia 6.97% | MOLT-4 leukemia 1.8%

O=C1C=CC2(NN=C(c3ccccc3)N2c2ccccc2)c2cccc(O)c21 (stereo not drawn)
active: SN12C renal 7.23%
inactive: EKVX NSCLC 57.9% | UO-31 renal 22.1% | TK-10 renal 91.6% | ACHN renal 55.2% | CAKI-1 renal 81.7% | A498 renal 103% | CCRF-CEM leukemia 76.5% | MOLT-4 leukemia 71.7%

COc1cc2c(c(OC)c1)C1c3ccccc3NC(=O)N1CC2 (stereo not drawn)
active: A498 renal -7.8%
inactive: EKVX NSCLC 42.1% | SN12C renal 39% | UO-31 renal 36.8% | TK-10 renal 49.5% | ACHN renal 44.9% | CAKI-1 renal 34.3% | CCRF-CEM leukemia 10.7% | MOLT-4 leukemia 30.6%

Cn1nccc1Nc1nccc(-c2ccn([C@H](CO)c3ccc(Cl)c(F)c3)c(=O)c2)n1
inactive: EKVX NSCLC 93% | SN12C renal 107% | UO-31 renal 68% | TK-10 renal 67.4% | ACHN renal 90.8% | CAKI-1 renal 79.9% | A498 renal 70.5% | CCRF-CEM leukemia 99.8% | MOLT-4 leukemia 96%

CC/C=C\C[C@H]1C/C=C2/C(=O)C=C[C@@H]2C/C=C\CCCC(=O)O1
inactive: EKVX NSCLC 11.8%
active: SN12C renal -27.8% | UO-31 renal -90.3% | TK-10 renal -38.3% | ACHN renal -89.3% | CAKI-1 renal -35.8% | A498 renal -50.6% | CCRF-CEM leukemia -14.5% | MOLT-4 leukemia -4.8%

COC(=O)[C@H](C)NC(=O)[C@@H](OC)[C@@H]1Cc2cc3cc(OC4CC(OC5CC(O)C(O)C(C)O5)C(O)C(C)O4)c(C)c(O)c3c(O)c2C(=O)[C@H]1OC1CC(OC2CC(OC3CC(C)(O)C(O)C(C)O3)C(O)C(C)O2)C(O)C(C)O1 (stereo partly drawn)
active: UO-31 renal 5.72% | ACHN renal -1.98% | A498 renal -66.5% | MOLT-4 leukemia 0.969%
inactive: EKVX NSCLC 21.9% | SN12C renal 11.5% | TK-10 renal 13.1% | CAKI-1 renal 27.5% | CCRF-CEM leukemia 14.5%

O=C(CNc1nc2ccccc2s1)Nc1ccc(-c2nc3ccccc3s2)cc1
inactive: EKVX NSCLC 110% | SN12C renal 103% | UO-31 renal 80.5% | TK-10 renal 96.7% | ACHN renal 107% | CAKI-1 renal 100% | A498 renal 93.8% | CCRF-CEM leukemia 111% | MOLT-4 leukemia 84.2%

C[C@@H](NC(=O)c1ncnc(N)c1Cl)c1ncc(C(=O)Nc2cc(C(F)(F)F)c(Cl)cn2)s1
inactive: EKVX NSCLC 101% | SN12C renal 82.6% | UO-31 renal 52.8% | TK-10 renal 77.4% | ACHN renal 74.5% | CAKI-1 renal 74.2% | A498 renal 59.6% | CCRF-CEM leukemia 78.5% | MOLT-4 leukemia 70.8%

O=C1/C(=C\c2cccc(OCCCCCOc3ccc(Cl)cc3)c2)N=C2SCCCN12
inactive: EKVX NSCLC 37.2% | SN12C renal 77.6% | UO-31 renal 39.4% | TK-10 renal 56.7% | ACHN renal 49.3% | CAKI-1 renal 52.7% | A498 renal 39.6% | CCRF-CEM leukemia 55.9% | MOLT-4 leukemia 36.7%

Nc1c(Cl)cccc1[N+](=O)[O-]
inactive: EKVX NSCLC 104% | SN12C renal 103% | UO-31 renal 90.4% | TK-10 renal 125% | ACHN renal 104% | CAKI-1 renal 104% | A498 renal 101% | CCRF-CEM leukemia 101% | MOLT-4 leukemia 99.6%

Cn1ccnc1C(=O)/C=C/c1ccc(CC(=O)Nc2ccc(S(F)(F)(F)(F)F)cc2)cc1
active: EKVX NSCLC -27.4% | SN12C renal -11.8% | UO-31 renal -90.5% | TK-10 renal 5.88% | ACHN renal -21.6% | CAKI-1 renal -31.4% | CCRF-CEM leukemia 8.93% | MOLT-4 leukemia -10.5%
inactive: A498 renal 13.5%

COc1ccc2c(OCc3nnc4ccc(-c5ccccc5)nn34)ccnc2c1
inactive: EKVX NSCLC 104% [2.5 µM] | SN12C renal 104% [2.5 µM] | UO-31 renal 74.6% [2.5 µM] | TK-10 renal 93.7% [2.5 µM] | ACHN renal 97.2% [2.5 µM] | CAKI-1 renal 74.6% [2.5 µM] | A498 renal 89.1% [2.5 µM] | CCRF-CEM leukemia 102% [2.5 µM] | MOLT-4 leukemia 72.7% [2.5 µM]

COc1cc(N2CCC(N3CCN(C)CC3)CC2)ccc1Nc1ncnc(Nc2ccccc2S(=O)(=O)C(C)C)n1
inactive: EKVX NSCLC 105% | SN12C renal 107% | UO-31 renal 98.7% | TK-10 renal 108% | ACHN renal 98.5% | CAKI-1 renal 104% | A498 renal 114% | CCRF-CEM leukemia 92.9% | MOLT-4 leukemia 89.9%

CN(C)C[C@@H]1CCn2cc(c3ccccc32)C2=C(C(=O)NC2=O)c2cn(c3ccccc23)CCO1
inactive: EKVX NSCLC 30.5% | TK-10 renal 11.5%
active: SN12C renal -59.7% | UO-31 renal -49.1% | ACHN renal -89.9% | CAKI-1 renal -3.96% | A498 renal -4.95% | CCRF-CEM leukemia -0.337% | MOLT-4 leukemia -4.3%

CCn1c(-c2nonc2N)nc2c(C#CC(C)(C)O)ncc(OC[C@H]3CCCNC3)c21
inactive: EKVX NSCLC 91.9% | SN12C renal 55.7% | UO-31 renal 50.7% | TK-10 renal 46.2% | ACHN renal 78.4% | CAKI-1 renal 54.5% | A498 renal 42.3% | CCRF-CEM leukemia 28.7% | MOLT-4 leukemia 18.5%

COc1cc(F)c(F)c(Nc2ccc(I)cc2F)c1NS(=O)(=O)C1(C[C@H](O)CO)CC1
active: A498 renal -48%
inactive: EKVX NSCLC 29.2% | SN12C renal 51% | UO-31 renal 16.2% | TK-10 renal 27.7% | ACHN renal 37.9% | CAKI-1 renal 30.5% | CCRF-CEM leukemia 67% | MOLT-4 leukemia 43.2%

CNS(=O)(=O)Nc1nccc(Cc2c(C)c3ccc(Oc4ncccn4)cc3oc2=O)c1F
inactive: EKVX NSCLC 55% | SN12C renal 73.1% | UO-31 renal 53.8% | TK-10 renal 34.1% | ACHN renal 56.8% | CAKI-1 renal 44.7% | CCRF-CEM leukemia 84.4% | MOLT-4 leukemia 76.2%
active: A498 renal -17.2%

CSc1nc2ncncc2[nH]1
inactive: EKVX NSCLC 91.2% | SN12C renal 91.4% | UO-31 renal 90.7% | TK-10 renal 102% | ACHN renal 104% | CAKI-1 renal 621% | A498 renal 78.2% | CCRF-CEM leukemia 97.7% | MOLT-4 leukemia 95%

COC(=O)[C@H](Cc1ccc(O)cc1)NC(=O)[C@@H](OC)[C@@H]1Cc2cc3cc(OC4CC(OC5CC(O)C(O)C(C)O5)C(O)C(C)O4)c(C)c(O)c3c(O)c2C(=O)[C@H]1OC1CC(OC2CC(OC3CC(C)(O)C(O)C(C)O3)C(O)C(C)O2)C(O)C(C)O1 (stereo partly drawn)
inactive: EKVX NSCLC 21.5% | SN12C renal 13.3% | UO-31 renal 18.1% | TK-10 renal 23.5% | CAKI-1 renal 69.5% | CCRF-CEM leukemia 11.1%
active: ACHN renal 4.06% | A498 renal -63.2% | MOLT-4 leukemia -1.8%

Cc1cccc(Cl)c1NC(=O)c1cnc(Nc2cc(N3CCOCC3)cc(S(C)(=O)=O)c2)s1
inactive: EKVX NSCLC 27.7% | SN12C renal 28.6% | CCRF-CEM leukemia 72.7% | MOLT-4 leukemia 24.8%
active: UO-31 renal 2.76% | TK-10 renal -64.6% | ACHN renal -2.99% | CAKI-1 renal -27.7% | A498 renal -13.6%

COc1cccc2cc(-c3nc(C4CCC(C(=O)O)CC4)n4ncnc(N)c34)[nH]c12 (stereo not drawn)
active: UO-31 renal -12.4% | TK-10 renal -22.3% | ACHN renal 4.68% | CAKI-1 renal -22.7% | A498 renal -50.6% | CCRF-CEM leukemia 9.93%
inactive: EKVX NSCLC 11.6% | SN12C renal 14% | MOLT-4 leukemia 15.2%
